Test results reported in the OligoGym collection.

Each sequence was assayed against CMIP (assay: pooled miR-30 sensor sort-seq; sequence = guide strand). Details: shRNA.
Also: reference of the scale not given here.

| Sequence | sensor-assay potency score (higher = more potent) |
| --- | --- |
| TTGTATTCCAGCATCAAGCACA | -0.524 |
| TTCAAGACAACTTCCCAGCGGC | -0.119 |
| TTGGAGGGCAGTGTTAGCCTGG | -0.584 |
| TTTTTTGGTCTTGTAACAGGAG | -0.0686 |
| TCGATGACCACCATGGACCGGG | -0.357 |
| TAAACTGCAGAGACTCTTCATG | 0.214 |
| TTGCTGAGAAAGGTCCGCGGGT | -0.793 |
| TTCTCTGAGAGCAGTTTCGAGA | -0.721 |
| TTGGGTGTCGTTGTTGTCGATG | -0.39 |

What follows are sequences tested against CMPK1 in the same assay as above. Details: shRNA.

| Sequence | sensor-assay potency score (higher = more potent) |
| --- | --- |
| TTAATAAACACTAAAATGCTCC | -0.407 |
| TTAAGTTTTCTCATCTTTCTAC | 0.568 |
| TCAACTGGTACAATCTTTCCTT | 0.503 |
| TTTACCAAACACATTGTGCAAG | -0.707 |
| TACATCTGCCTTCCCATCCATG | -0.919 |
| TATCTCAACTGGTACAATCTTT | -0.621 |
| TATTCTTCTGAGCATTGGCAGC | -1.31 |
| TTAGAAGCATCTATTTTCTTGA | 0.0499 |
| TACAACTTTGTACAAGTTGTAG | -1.32 |
| TTGTTTACCAAACACATTGTGC | -0.615 |
| ATAAACACTAAAATGCTCCTAA | 0.491 |

These sequences were tested against CMPK2 in the same assay as above. Details: shRNA.

| Sequence | sensor-assay potency score (higher = more potent) |
| --- | --- |
| TCAAGTTCTGCTTCTTCCCTGG | 0.42 |
| TAATACCGTCTGCAGGACCTTT | -1.41 |
| TTGACGAAACACACTGTTGGCC | -0.221 |
| TCCTTCGATGGCAACAACCTGG | -1.1 |
| TTCATCATCAAAGATCTTCCTC | 0.515 |
| TTTGACGAAACACACTGTTGGC | -0.342 |
| TTTCAAACAACATCTAATCTAG | -0.108 |
| TTTTGGGCACTGGTCGACCAGG | -1.61 |
| TACCTGTCTACAATCACAGGAG | 0.285 |
| TTCTTCCCTGGTCTTCTCCATG | -1.63 |
| TGGTAGGACATTTCTACCTTTT | -1.68 |
| TGACTTTAAGAGGACAGCCTTA | -1.08 |

What follows are sequences tested against CMYA5 in the same assay as above. Details: shRNA.

| Sequence | sensor-assay potency score (higher = more potent) |
| --- | --- |
| TAACACTAGATTTCCTTCCTGA | 0.81 |
| TTAACATCTGGTCACTTCTTGC | -0.814 |
| TAATACTAGATTTCCTTCCTGA | 0.791 |
| TATGACTTCTCTTTCTCCGTGG | 0.895 |
| TTTTTCTTCACTGTGATCTGGC | 0.846 |
| TGAATCAATGACATCTTCCTTG | 0.597 |
| TACTTCTTGATCATCTTGTGGC | 0.514 |
| TTCACTTTCTTCCTGATCGATT | -0.264 |
